# An excerpt weighted towards active compounds, which were near 3.4% of everything screened.
# Gli-Sufu block: Gli-Sufu pathway antagonists, primary screen, luciferase luminescence, Sufu-KO-LIGHT cells, uHTS; Sufu-KO-LIGHT fibroblasts, Gli luciferase reporter luminescence; inhibition, % at 5 µM; 0.74% of 340,000 active;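 active means inhibition above about 55%, limit read from the data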
# GalR3 antagonist: GalR3 antagonists in HEK293 cells, primary screen, cell-based, fluorescence readout. AID 651719, 2012. HEK293 GalR3-CNG cAMP membrane potential fluorescence; galR3 body fused to GalR1 C-terminus. 0.44% of 360,000 active. Galanin receptor type 3 (Homo sapiens), O60755. inhibition, % at 3 µM;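 active means inhibition above the screen-wide average plus 3 SD, cut at about 13% in these data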;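 further: forskolin and galanin both at EC90 stimulate the cells; cAMP rise reported by CNG channel membrane potential dye signal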
# COUP-TFII inh: NR2F2 transcriptional activity inhibitors, primary screen, cell-based, luciferase reporter, HEK293T, luminescence. COUP transcription factor 2 (Homo sapiens), P24468. HEK293T NGFI-A luciferase reporter. inhibition, % at 8.6 µM. 0.7% of 370,000 active. AID 686940, 2013;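 active means inhibition above a per-plate cutoff, mean inhibition of test wells between control levels plus 3 SD, cut at about 38% in these data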;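 further: cells cotransfected with COUP-TFII expression vector driving the NGFI-A reporter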
# Target sequence (P24468 whole entry, looked up): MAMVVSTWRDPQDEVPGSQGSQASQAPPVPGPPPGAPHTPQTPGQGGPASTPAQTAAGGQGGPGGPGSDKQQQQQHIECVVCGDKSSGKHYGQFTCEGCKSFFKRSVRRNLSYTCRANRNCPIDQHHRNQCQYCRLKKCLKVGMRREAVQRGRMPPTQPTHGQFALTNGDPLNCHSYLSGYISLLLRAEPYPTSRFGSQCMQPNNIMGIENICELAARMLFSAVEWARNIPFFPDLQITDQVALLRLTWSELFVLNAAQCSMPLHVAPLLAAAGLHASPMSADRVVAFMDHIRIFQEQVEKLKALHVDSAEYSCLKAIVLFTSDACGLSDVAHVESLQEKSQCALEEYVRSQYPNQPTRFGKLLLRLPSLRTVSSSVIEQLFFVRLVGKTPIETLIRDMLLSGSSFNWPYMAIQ
# H9c2 protect: cardioprotection against H2O2-induced cell death, primary screen, uHTS, H9c2 cells, ATPLite luminescence; H9c2 cardiomyocytes, H2O2 injury protection, 2 h; protection from H2O2 cell death, % at 20 µM; 0.63% of 360,000 active;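 active means compounds giving at least 50% protection of heart cells from peroxide-induced death in the single-dose screen, raw or plate-pattern-corrected value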
# SMARCA2 act: SMARCA2 (BRM) function activators, primary screen, cell-based, luminescence, high throughput. MG213 cells, MMTV-luciferase reporter, dexamethasone, overnight. activation, % at 9.1 µM. 1% of 370,000 active. AID 652017, 2013; in the data active means activation above about 7.8%
# FXN GAA850 act: FXN promoter activators, primary screen, cell-based, luciferase luminescence, HEK293 lucGAA850; activation, % at 6 µM; 0.56% of 360,000 active; AID 540364, 2011; HEK293 lucGAA850 FXN promoter luciferase reporter, 24 h; percent of 10 µM SAHA response;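 active means activation above the average of all compounds screened plus 3 SD, cutoff fixed separately per campaign, cut at about 7.5% in these data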
# GalR3 conf: GalR3 antagonist hit confirmation, cell-based, fluorescence, triplicate. shares compounds with GalR3 antagonist. HEK293 GalR3 CNG cAMP biosensor, membrane potential fluorescence; galR3 fused to GalR1 carboxy tail; challenged with forskolin and galanin at EC90. inhibition, % at 3 µM. 59% of 1,600 active. AID 652245, 2013;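 active means inhibition above the primary screen's cutoff, the mean inhibition of all screened compounds plus 3 SD, cut at about 13% in these data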
# HEK-CNG parental: nonspecific cAMP agonists in parental HEK-CNG cells, counter-screen for GalR3 antagonist project, cell-based, fluorescence, high throughput. activation, % at 3 µM. 10% of 1,600 active. shares compounds with GalR3 antagonist. HEK293-CNG parental cells, cAMP membrane potential fluorescence; normalised: DMSO wells 0%, forskolin wells 100%; in the data active means activation above about 1.3%
# Hits are given with their value; 0 = inactive; - = no result given.
SMILES,Gli-Sufu block,GalR3 antagonist,COUP-TFII inh,H9c2 protect,SMARCA2 act,FXN GAA850 act,GalR3 conf,HEK-CNG parental
CCCCOc1ccc([N+](=O)[O-])cc1C(=O)O,0,16.7,0,0,0,0,0,0
OCC[C@@H]1C[C@@H](O)[C@H](O)[C@]2(CCc3ccccc3O2)O1,0,-,0,0,0,0,18.2,0
Cc1ccc(NC(=O)Cc2ccccc2)cc1S(=O)(=O)N1CCOCC1,0,0,0,0,0,0,-,-
Cc1c(C#N)c(N)nc2c3c(sc12)NC(=O)CC3c1ccc(Cl)cc1 (centres undefined),0,25,0,50,0,0,48,0
O=C1CCCC/C1=C/Nc1cccc(C(F)(F)F)c1,0,0,0,0,0,0,-,-
CN(C)S(=O)(=O)c1cc(NC(=O)CN2CCOCC2)ccc1Cl,0,0,0,0,0,0,-,-
C=CCNC(=O)COc1ccc(Br)cc1Cl,0,0,0,0,0,0,-,-
CC(Oc1ccc(Cl)cc1Cl)C(=O)Nc1cccc(O)c1 (centres undefined),0,14.5,0,0,0,0,15.1,0
COc1ccc2nc(-c3ccc(CN4CCC5(CC4)CNc4ccccc45)cc3)c(-c3ccccc3)nc2c1,-,0,0,-,0,-,-,-
COC(=O)COc1ccc(S(=O)(=O)NCc2ccncc2)cc1,0,96.0,0,0,0,0,113.1,0
O=Cc1cn(CC(=O)N2CCCCCC2)c2ccccc12,0,18.5,0,0,0,0,0,0
CCOc1nc(C#N)nc(N2CCCCC2)n1,0,95,0,0,0,0,108,0
NC(=O)c1cn(-c2ccccc2)nc1-c1cc2ccccc2oc1=O,0,108.4,0,0,0,0,94.6,0
CC(C)(C)OC(=O)NCCCCCc1nnc(SCC(=O)Nc2cccc(Cl)c2)o1,0,17.2,0,0,0,0,77.0,0
Cc1ccc(N=C2NC(=O)CC(C(=O)Nc3ccc4c(c3)OCO4)S2)cc1 (centres undefined),0,0,0,0,0,0,-,-
CCOc1cc(/C=N/NC(N)=O)cc(Br)c1OCC(=O)Nc1ccccc1C,0,69,0,0,0,0,40,0
COc1ccc(N2C(=O)CN(Cc3cc(OC)c(OC)c(OC)c3)C2=S)cc1,0,13.5,0,0,0,0,0,0
CCCCC[C@H](O)/C=C/[C@H]1CCC(=O)[C@@H]1CCCCCCC(=O)N1CCCCC1CO (some centres undefined),0,79.2,0,0,0,0,96.9,0
C/C=C(\C)C(=O)OC1CC(C)(C)C[C@H]2C3=CC[C@@H]4[C@@]5(C)CCC(O[C@@H]6O[C@@H](C(=O)O)[C@@H](O)C(O[C@@H]7OC[C@H](O)[C@@H](O)[C@@H]7O[C@@H]7OC(CO)C(O)[C@@H](O)[C@@H]7O)C6O[C@@H]6OC(CO)C(O)C(O)C6O)[C@@](C)(CO)[C@@H]5CC[C@]4(C)[C@]3(C)CC(O)[C@@]12CO (some centres undefined),0,0,0,0,0,0,-,-
CCOC(=O)CC[C@H]1CC[C@]2(CCCN(C3CCCCC3)C2)O1,-,-,0,-,0,-,-,-
OCc1c(Cl)nc2ccccn12,0,14.2,0,0,0,0,0,0
CCOc1ccc(C(CC(=O)O)NC(=O)c2ccco2)cc1OC (centres undefined),0,0,0,0,0,0,-,-
COc1cccc(-c2[nH]nc3c2C(c2ccoc2)C(C#N)=C(N)O3)c1 (centres undefined),0,0,0,0,0,0,-,-
COc1ccc(/C=N/OCC(=O)Nc2cc(C)on2)cc1OC,0,0,0,0,0,0,-,-
COc1ccc(S(=O)(=O)N2CCN(c3ccccc3)CC2)cc1C(=O)N1CCCC1,0,0,0,0,0,0,-,-
SMILES,Gli-Sufu block,GalR3 antagonist,COUP-TFII inh,H9c2 protect,SMARCA2 act,FXN GAA850 act,GalR3 conf,HEK-CNG parental
O=C(CCn1nnc(-c2cccs2)n1)NCc1cccs1,-,-,0,-,0,-,-,-
Cc1ccc2nc(/C(C#N)=C\c3ccc(N4CCOCC4)o3)[nH]c2c1,0,0,0,0,0,0,-,-
CCOc1ccc(-c2ccc(SCC)nn2)cc1,0,-,0,0,0,0,0,0
NS(=O)(=O)c1ccc(O)c(NC(=O)c2ccc([N+](=O)[O-])cc2)c1,0,19.9,0,0,0,0,0,0
COc1cc(/C=N/NC(=S)N/N=C/c2cc(OC)c(OC)c(OC)c2)cc(OC)c1OC,0,20,0,0,0,0,16,0
C[C@H](O)[C@@H]1CN2CCc3c([nH]c4c(-c5ccccc5)cccc34)[C@@H]2C[C@@H]1N(C)C(=S)NCCc1ccccc1,-,0,0,-,0,-,-,-
O=C(CCc1ccccc1)NC(=S)Nc1cccc(C(=O)O)c1,0,0,0,0,0,0,-,-
Cc1[nH]c2ccc(C(=O)N3CCCC3)cc2c1C,0,0,0,0,0,0,-,-
CCOc1ccc(OCC)c(-c2c(=O)n(OCc3ccc(C(C)(C)C)cc3)c3ccccc3[n+]2[O-])c1,0,-,-,0,-,0,-,-
Oc1ccc(N=Nc2c(O)ccc3ccccc23)cc1,0,0,0,0,0,0,-,-
Cc1ccc2nc(NC(=O)C3CCN(c4ncnc5sc(C)c(C)c45)CC3)sc2c1,0,-,-,0,-,0,-,-
Cc1ccc(F)cc1NC(=O)/C=C/c1ccc(S(=O)(=O)N2CCOCC2)cc1,0,0,0,0,0,0,-,-
CCC(C)(C)NC(=O)C1CC(=O)N(CCc2ccc(F)cc2)C1 (centres undefined),0,0,0,0,0,0,-,-
Cc1ccc(S(=O)(=O)N2CCOCC2)cc1NC(=O)c1cccc(S(=O)(=O)N2CCCC2)c1,0,-,0,0,0,0,0,0
CC(=O)N1CCCc2cc(S(=O)(=O)N3CCCC(C(=O)NCc4ccc(C)cc4)C3)ccc21 (centres undefined),0,0,0,0,0,0,-,-
Cc1ccccc1-c1nnn(CC(=O)Nc2ccc3c(c2)OCCO3)n1,0,16.0,0,0,0,0,18.8,0
Cc1cccc2nc(CSc3nnnn3-c3ccccc3)cn12,0,0,0,0,0,0,-,-

# Compound activity: PubChem, several laboratories
